The structures appear in SMILES notation. Records with an inconclusive call do not appear. Unmarked numbers belong to inactive results. The source made the active and inactive calls. Calls come from the whole dose curve.
% is set by controls: 0 for no effect and ±100 for the full control effect.

The nature of this test: qHTS assay to identify small molecule agonists of H2AX - cell viability counter screen (AID 1224847). Note: top concentration of the series differs between compounds; nearly all actives have a fitted effect of over 30% in size. The note with it: CHO-K1 viability, CellTiter-Glo luminescence, 3 h; series mostly up to 154 µM; activity change, negative = cytotoxicity: at the top concentration. The text has this: National Center for Advancing Translational Sciences [NCATS]
NIH Chemical Genomics Center [NCGC]
U.S. Environmental Protection Agency [EPA]
National Institutes of Environmental Health Sciences [NIEHS]
National Toxicology Program [NTP]
U.S. Food and Drug Administration [FDA]
HTRF phospho-H2AX (Ser139) assay (Cisbio Bioassays, US) enables the quantitative detection of the histone variant H2AX when phosphorylated on serine 139. When double-stranded DNA breaks, either by ionizing radiation or endogenous physiological processes, H2AX becomes phosphorylated at Ser139. This phospho-Ser139 serves as a sensitive biomarker for the detection of such breaks, localizing the site of DNA repair. So, HTRF phospho-H2AX Ser139 is a pertinent assay to study genome stability, the cell cycle, DNA repair, and it serves as a biomarker for cancer, and to understand aging. Wild type CHO-K1 cells were used to identify the inducers of Phospho-H2AX Ser 139 from the Tox21 compound collections. Also cytotoxicity of the Tox21 10K compound library against the CHO-K1 cell line was tested by measuring the cell viability using CellTiter-Glo assay (Promega, Madison, WI).
Tox21 Assay Protocol Summary:
The CHO-K1 cells suspended in culture medium containing 10% FBS were dispensed at 1000 cells/ 3 ul/well in 1536-well white wall/solid bottom plates (Greiner Bio-One North America, NC) using a Multidrop Combi (Thermo Fisher Scientific Inc., Waltham, MA). After the assay plates were incubated at 37C overnight, 23 nl of compounds at 15 concentrations (from 5-48 columns) or positive control (from 1 to 4 columns) were transferred to the assay plates using a Pintool station (Wako, San Diego, CA) into each well resulting in a final DMSO concentration of 0.76%. After 3hr incubation at 37C, 3 uL/well CellTiter-Glo luminescent cell viability reagent (Promega Corporation, Madison, WI) was added using a Flying Reagent Dispenser (FRD) (Aurora Discovery, CA). After incubation at room temperature for 30 min, the luminescence intensity was read using a ViewLux plate reader (PerkinElmer, Waltham, MA).
On to `CC(C)(C#N)c1cc(Cn2cncn2)cc(C(C)(C)C#N)c1`, for which the compound was called inactive. For the compound `CNC(=O)Oc1ccc2c(c1)[C@]1(C)CCN(C)[C@@H]1N2C`, the result was inactive. For the compound `Clc1ccccn1`, the compound was called inactive. Take `OCc1ccccc1`: the “activity change, negative = cytotoxicity” value was 0.132%. As to `COc1ccc(OC)cc1`, the call was inactive. As to `CCCCCCCCCCCCCCCC(=O)OC(C)C`, the outcome was inactive. With `CC(C)(Oc1ccc(CCNC(=O)c2ccc(Cl)cc2)cc1)C(=O)O`, the outcome was inactive.

Take `O=C1C(c2[nH]c3ccccc3c2O)=Nc2ccccc21`: the compound was called inactive. Take `Cc1ccc(S(=O)(=O)N=C=O)cc1`: the call was inactive. On to `CCOC(=O)c1ccc(N)cc1`, for which the result was inactive.

As for `O=C(O)c1ccc(S(=O)(=O)N(Cl)Cl)cc1`, the compound was called inactive. Regarding `CC(O)CC(C)(C)O` (stereo not given), the result was inactive. On to `CC(C)c1cccc(C(C)C)c1`, for which the outcome was inactive. For `Nc1nc(N)nc(-c2ccccc2)n1`, the compound was classed as inactive.

As to `CC(C)CC(C)O` (stereo not given), the outcome was inactive. As to `O=C(O)/C=C/C(=O)O`, the compound was classed as inactive.

Turning to `CC(=O)OC1CC(C)OC(C)O1` (stereo not given), the outcome was inactive.

As for `COc1ccc(CCC(C)=O)cc1`, the result was inactive. As to `CC(C)CC(=O)CC(C)CC(C)C` (stereo not given), the compound was classed as inactive. Regarding `COC(=O)c1cccnc1`, the “activity change, negative = cytotoxicity” value was 3.86% [at 70.9 µM]. For the compound `O=C(O)c1ccc(C(=O)O)c(C(=O)O)c1`, the compound was classed as inactive. Regarding `CCCCCC(=O)O`, the compound was called inactive.

Consider `C=CCCCCCCCCC(=O)O`, for which the outcome was inactive. Consider `C[Si]1(C)O[Si](C)(C)O[Si](C)(C)O[Si](C)(C)O1`, for which the outcome was inactive. In the case of `CC(C)(C)c1cc(Cc2cc(C(C)(C)C)c(O)c(C(C)(C)C)c2)cc(C(C)(C)C)c1O`, the result was inactive. Turning to `O=S(=O)(O)c1ccccc1`, the call was inactive.

Regarding `CCNc1ccccc1`, the “activity change, negative = cytotoxicity” value is -4.06%. As for `NC(=S)NNC(N)=S`, the compound was called inactive. Regarding `O=[N+]([O-])c1ccc2nc[nH]c2c1`, the compound was called inactive. On to `C[C@]12CC[C@@H]3c4ccc(O)cc4CC[C@H]3[C@@H]1C[C@@H](O)[C@@H]2O`, for which the compound was classed as inactive. On to `Nc1ccc(Cl)c(N)c1`, for which the outcome was inactive.

`O=C(O)c1ccccc1C(=O)O`: the call was inactive. Take `CC(CCO)CC(C)(C)C` (stereo not given): the result was inactive. The same measure, in the same setting: in the case of `O=C(O)Cn1c(=O)n(Cc2ccc(Br)cc2F)c(=O)c2ccc(Cl)cc21` it was “inactive”. Regarding `COC(=O)CCCC(=O)OC`, the outcome was inactive. On to `CN(C)CCOC(=O)COc1ccc(Cl)cc1`, for which the call was inactive.

Regarding `CCOCCOCCOCCO`, the call was inactive. Still for that read-out and setting: in the case of `CC(=O)OCc1ccccc1` it was “inactive”; in that of `O=C1c2ccccc2CCc2ccccc21`, “inactive”.

Turning to `O=S(=O)(O)c1ccc(N=Nc2c(O)ccc3cc(S(=O)(=O)O)ccc23)cc1`, the “activity change, negative = cytotoxicity” value was -5.18%.

Values taken from PubChem BioAssay (Tox21).
